Results taken from ChEMBL document CHEMBL3988442, “University of Dundee, Small-Polar-MMV Screening Library” (2021).
Screen size: about 48,000 compounds; about 13,000 (27%) showed an effect of 50% or more. The list shows a part of the results.

Each compound was assayed on Wolbachia pipientis (assay: Anti-Wolbachia Cell-Based Screen). Settings: 5 µM.
Assay type: functional
Set-up: scale not given: in the data most compounds retested in dose-response had high values

SMILES | Percent Effect
CCS(=O)(=O)CC(=O)NCC1(c2c(F)cccc2F)CCCC1 | -2.417%
O=c1cc2c(nn1CN1CCN(c3ccccc3)CC1)CCC2 | 10.03%
Cc1ccc(NC(=O)C2CSCN2C(=O)c2cc[nH]n2)c(C)c1 (stereo unspecified) | 9.143%
COc1cc(C)ccc1OCC(=O)NS(=O)(=O)c1ccc(Br)s1 | 133.3%
CSc1ccc(OC(C)C(=O)Nc2c(C)n[nH]c2C)cc1 (stereo unspecified) | -3.157%
COC(=O)N1CC(C)=C(C)CN1C(=O)Nc1cccc(Cl)c1 | 127.6%
CC(C)c1nc(C2CCCN2c2ncc(C(N)=O)cc2Cl)no1 (stereo unspecified) | -26.86%
OC(CN1CCC(c2ccn[nH]2)CC1)c1ccc(F)cc1F (stereo unspecified) | 102.6%
CNC(=O)[C@H]1C[C@@H]2CN(C(=O)c3cscn3)C[C@@H]2N1S(C)(=O)=O | -14.13%
O=C(NCc1nnc2ccccn12)N1CCc2sccc2C1 | -3.483%
CNC(=O)[C@@]12CCO[C@@H]1CCN(S(=O)(=O)c1cc(C)cc(C)c1)C2 | 11.27%
Cc1ccc(CCNc2nc(-c3ccncc3)nc3c2CCNCC3)o1 | -0.1721%
Cc1ncsc1C(=O)N1CCC(O)(CN2CCc3ccccc3C2)C1 (stereo unspecified) | 69.3%
O=C(O)c1cc2c(c(S(=O)(=O)N(CCCO)c3ccccc3)c1)CCC2 | -6.874%
Cn1ccnc1COc1ccc(CO)cc1 | 4.503%
Cc1ccc(C(=O)NC2CCN(C)CC2)cc1N(C)S(C)(=O)=O | 12.36%
CCC(CO)N(Cc1cccnc1)Cc1ccc(-c2ccn[nH]2)s1 (stereo unspecified) | 4.35%
CCc1nc(C2CCCN(C(=O)c3ccc(O)nc3)C2)no1 (stereo unspecified) | 94.4%
COCC(=O)N1CCCC2(COCCN(CCN(C)C)C2)C1.O=C(O)C(F)(F)F.O=C(O)C(F)(F)F (stereo unspecified) | -43.45%
Cc1nn(C)cc1-c1cc(C(=O)NCC(C)(C)c2ccc(F)cc2)n[nH]1 | 130.7%
Cc1nnc(CN(C)C2CCN(CCc3cccs3)C2)n1C (stereo unspecified) | 4.049%
C[C@]1(O)CCN(Cc2nccs2)C[C@@H]1Oc1cccc(F)c1 | 121.8%

SMILES | Percent Effect
CCC(CC)N(C)S(=O)(=O)c1ccc(CCNC(C)=O)s1 | -16.74%
CN(C)C[C@@H]1CN(C(=O)Cc2cccc(O)c2)C[C@@H]1CO | -7.089%
Cc1nc(C2CCNCC2)cc(N(C)CCc2cn[nH]c2)n1 | -7.954%
O=C1CO[C@H]2CN(Cc3c[nH]c4ccccc34)C[C@H]2N1 | 5.983%
CCC(C)C(=O)NS(=O)(=O)c1ccc(C#N)cc1C(F)(F)F (stereo unspecified) | 121.4%
CCOC(=O)N(C)C1CCN(Cc2csc(C)n2)CC1 | -9.858%
COc1ncc(C2(O)CCN(Cc3cccs3)CC2)c(OC)n1.Cl | -7.48%
CCC(C(=O)N1CCCN(CCN(C)C)CC1)N1CCCC1=O (stereo unspecified) | -2.353%
O=C1CO[C@H](c2ccc(NS(=O)(=O)Cc3ccccc3)cc2)[C@@H](CO)N1 | -3.508%
CC(Cn1cccn1)NC(=O)Nc1nncs1 (stereo unspecified) | 94.45%
O=C(NCc1ccccc1)NCc1nc(-c2ccncc2)n[nH]1 | 100.9%
Cc1ccc(CNCC2CCCn3ccnc32)s1 (stereo unspecified) | -4.636%
Cc1nc(C2CCN(C(=O)c3ccc(=O)n(C)c3)CC2)c2sccn12 | -4.246%
Cc1ccc2cc(C(=O)N3CCCN(C)CC3)ccc2n1 | 16.24%
CCn1nc2c(cc1=O)CN(CCCOc1ccc(C#N)cc1)CC2 | -4.501%
CC1c2cccn2CCN1S(=O)(=O)N1CCCCCC1 (stereo unspecified) | -11.34%
O=C(CCCc1cn[nH]c1)N1C[C@@H](CN2CCCCCC2)[C@@H](CO)C1 | 0.3132%
Cc1cnccc1-n1nc(C(C)C)nc1CCc1cnccn1 | -10.93%
O=S(=O)(NCC1(O)CCOc2ccccc21)c1ccccc1Br (stereo unspecified) | 15.3%
Cn1cc(Cl)c(C(=O)N2CCC(N3CCc4ccccc4C3)CC2)n1 | 3.443%
Cc1ccc(C(CNCc2ccc(C#N)cc2)N2CCOCC2)s1 (stereo unspecified) | 1.867%
CNC(=O)[C@@H]1C[C@@H](n2cc(-c3ccc(Cl)cc3)nn2)CN1 | 111.1%

SMILES | Percent Effect
CC1(C(=O)NCCN2CCCCC2)CCCN1C(=O)c1ccccc1 (stereo unspecified) | 0.8057%
CCN(CC)C(=O)CC[C@@H]1CNC(=O)[C@@H]2C[C@H](NC(=O)C3CC3)CN12 | -0.8785%
C[C@@H](N)C(=O)N1CC2(CCNCC2)c2cc(Cl)ccc21.Cl.Cl | 85.61%
Cc1ccc(CC(=O)N2CCOC(c3nc(C)n[nH]3)C2)cn1 (stereo unspecified) | 12.26%
CC(C)Nc1ncnc2c1CCN(C(=O)Cc1ccccn1)CC2.O=C(O)C(F)(F)F | 17.78%
CCc1nc2n(n1)CC(NCc1nc(Cc3ccccc3)no1)CC2 (stereo unspecified) | 105.9%
Cc1c(CNCCCOc2cccnc2)c2ccccc2n1CC(N)=O | -2.741%
COCc1ccccc1NC(=O)NC(C)c1ccc(C)o1 (stereo unspecified) | -2.277%
CCN1CCn2c(-c3cccc(F)c3)cnc2C12CCN(C(C)=O)CC2.O=C(O)C(F)(F)F | 112.1%
O=C(Nc1nccs1)C1CCN(Cc2cccc3c2OCCO3)CC1 | 83.61%
CC(NCc1ccccc1O)c1ccc(-n2ccnc2)cc1 (stereo unspecified) | 4.863%
CC(c1nc(C(C)(C)C)no1)N1CCN(Cc2ccc(C#N)cc2)CC1 (stereo unspecified) | 107.5%
CSCc1cccc(C(=O)N2CCN(CC(C)O)CC2)c1 (stereo unspecified) | -7.975%
COCCN1CCC(NCc2cccc(F)c2)C1 (stereo unspecified) | 4.631%
O=C(c1ccc2nncn2c1)N1CCCC1c1noc(C2CC2)n1 (stereo unspecified) | -1.94%
Cc1ccccc1SC1CCN(C(=O)C2CNC(=O)N2)CC1 (stereo unspecified) | 2.436%
Fc1ccc(-c2cnc(CNC3CCc4ncnn4C3)o2)cc1 (stereo unspecified) | 7.148%
Cc1cnc(C(=O)N2CCCn3c(nc(CN(C)C)cc3=O)C2)cn1.O=C(O)C(F)(F)F | -7.099%
CC(C)(C(=O)NCCCc1nc2ccccc2[nH]1)n1cc(Cl)cn1 | -7.293%
CCn1cncc1C1CC(=O)Nc2c1c(C)nn2C (stereo unspecified) | -2.495%
CC(C)c1nc(CNC(=O)c2ccc(C(C)N3CCCCC3)o2)cs1 (stereo unspecified) | 4.315%
O=C(NCCc1nnc2n1CCC2)c1ccccc1OC1CCCC1 | -0.3605%
